Screening data: PubChem, National Center for Advancing Translational Sciences (NCATS)
Anesthetic bind = binds horse apoferritin like a general anesthetic; P02791; apoferritin/1-aminoanthracene competitive binding, fluorescence; Potency, µM (series often up to 77.5 µM), without a hit: top-dose activity change, negative = displacement, actives largely listed as inhibitors; 350,000 tested, 0.074% active; also: potency is read from the fitted curve at half-maximal effect; % is scaled to controls: 0 for no effect and ±100 for the full control effect; nearly all actives have a fitted effect of over 20% in size
Target sequence (P02791 2-175 limits assumed): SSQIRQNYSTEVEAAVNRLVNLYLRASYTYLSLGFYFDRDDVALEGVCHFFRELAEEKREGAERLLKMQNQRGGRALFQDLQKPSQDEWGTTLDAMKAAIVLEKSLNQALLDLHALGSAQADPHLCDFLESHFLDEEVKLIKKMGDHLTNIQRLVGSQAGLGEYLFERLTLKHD
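Horse-spleen apoferritin (10 uM) was mixed with 50% saturated 1-aminoanthracene in PBS, exposed to compounds for 10 min at room temperature, and read for fluorescence (ex 380 nm, em 535 nm). Competitive displacement was fitted with a four-parameter Hill equation.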
IL-2 act = IL-2 activation | IL-2 activation reporter assay, cell-based qHTS; stimulated with anti-CD3/CD4/CD28 beads; in transgenic mouse T cells | activation, % (series mostly up to about 46 µM) | 360,000 tested, 0.065% active | AID 652025; in the data active = activation above about 50%; inconclusive = mostly about 30% to 49%; also: 0% is about no effect
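Screening format: compound pinned onto unstimulated transgenic mouse T cells, 60 min incubation, then anti-CD3/anti-CD4/anti-CD28 bead stimulation for 18 hours at 37 degrees C, followed by EGFP and DsRed detection.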
BRCA1 expr act = activators of BRCA1 expression | AID 624202 | Potency, µM (highest dose often 46.1 µM), without a hit: at the highest dose activation, most hits filed as activators | 380,000 tested, 1.1% active | MCF7-BRCA1-FFLuc reporter, luminescence, 48 h; response scale: scaled: vehicle 0%, 10 µM genistein 100%; also: potency is read from the fitted curve at half-maximal effect; nearly all actives have a fitted effect of over 80% in size
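Activators of BRCA1 expression were detected as increased firefly luciferase luminescence in engineered MCF7 cells after 48 h compound incubation. Signals were scaled to genistein 10 microM as full activation.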
PKM2 activator = PKM2 (human) enzyme activation | 260,000 tested, 0.34% active | AID 1631 | Potency, µM (highest dose often 57.5 µM), without a hit: top-dose activation, actives largely listed as activators | P14618 | purified PKM2, Kinase-Glo ATP luminescence, activation; response scale: 0% is enzyme alone, no compound; also: potency is read from the fitted curve at half-maximal effect; % is scaled to controls: 0 for no effect and ±100 for the full control effect; nearly all actives have a fitted effect of over 55% in size
Target sequence (P14618 whole entry, looked up): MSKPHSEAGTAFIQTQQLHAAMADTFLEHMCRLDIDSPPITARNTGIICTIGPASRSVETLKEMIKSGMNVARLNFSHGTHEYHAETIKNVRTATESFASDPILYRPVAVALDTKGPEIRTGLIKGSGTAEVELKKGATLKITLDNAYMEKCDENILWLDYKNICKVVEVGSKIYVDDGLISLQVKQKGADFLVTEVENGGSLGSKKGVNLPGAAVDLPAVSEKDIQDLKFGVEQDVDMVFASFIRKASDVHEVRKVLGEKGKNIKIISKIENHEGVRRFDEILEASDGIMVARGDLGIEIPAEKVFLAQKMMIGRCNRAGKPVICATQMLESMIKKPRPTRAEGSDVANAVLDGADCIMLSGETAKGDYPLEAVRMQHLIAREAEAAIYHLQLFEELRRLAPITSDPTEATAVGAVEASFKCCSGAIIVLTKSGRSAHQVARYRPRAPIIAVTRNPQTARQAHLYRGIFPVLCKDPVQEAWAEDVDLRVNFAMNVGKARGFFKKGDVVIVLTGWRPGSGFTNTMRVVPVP
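Kinase-Glo luminescence reports ATP generated from ADP (0.1 mM) and PEP (0.5 mM) by purified hPK-M2 after 1 h at room temperature, pH 7.2 imidazole buffer; intermediate enzyme activity allows detecting inhibitors and activators.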
a7 integrin act = activators of alpha7 integrin expression for muscular dystrophy; alpha7betagal myoblasts, beta-gal FDG fluorescence, 48 h; Potency, µM (titrated, usually from 38.3 µM), for inactives: at the highest dose activation, hits mostly activators; 350,000 tested, 0.064% active;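 also: potency is read from the fitted curve at half-maximal effect; 100% = response of the positive control SU9516; nearly all actives have a fitted effect of over 60% in size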
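alpha7betagal+/- myoblasts (passage 13, 250/well) treated 48 h at 37C with compounds at 1:260 dilution of DMSO stock. Lysed, then beta-galactosidase activity read as FDG fluorescence (ex 480/em 540) after 30 min, with pre-read for autofluorescence.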
* hit, by the source's call; ? = inconclusive; · = not tested or not shown; ! = a repeat was not active; [ ] = remark or other dose. A selection: hits, their analogues and other compounds. The true share with any hit is near 1.3%. Unless noted, calls follow the shape of the dose curve; as a rule, active = well fitted curve in the direction sought with a large enough effect; inconclusive = small, poorly fitted or top-dose-only effect, or another doubt; inactive = no such curve, though single readings can be large; an effect the other way counts as inactive or inconclusive.

SMILES	Anesthetic bind	IL-2 act	BRCA1 expr act	PKM2 activator	a7 integrin act
N#CCC(=O)N/N=C/c1ccc(OCc2ccccc2)cc1	-13%	-1	7.9µM*	-2%	7%
CC(C)(C)OC(=O)N/N=C\c1ccc(OC(=O)c2ccco2)cc1	-13%	-1	7.9µM*	5%	5%
COc1ccccc1S(=O)(=O)N1CCN(S(=O)(=O)c2ccccc2C#N)CC1	7%	-1	0%	2µM*	?
CC(C)c1nnc(NC(=O)COc2ccc3c(c2)OCO3)s1	1%	0	11µM*	-15%	-25%
CN(c1ccccc1)S(=O)(=O)c1ccc(C(=O)NCc2ccco2)cc1	·	-4	-17%	·	5%
O=C(CCCCn1c(=O)c2ccccc2n(Cc2ccc(Cl)cc2)c1=O)NCc1ccccc1Cl	39%	·	12%	·	·
Fc1ccc(-c2cn3cc(Cc4ccc(Cl)cc4)sc3n2)cc1	57%	·	4.5µM*	·	·
Fc1ccc(/C=N/NC2=Nc3cccc4cccc2c34)cc1	10%	119*	-27%	-3%	18%
COC(=O)c1sccc1S(=O)(=O)N(CC(=O)NCc1ccc(C)cc1)c1ccc(C)c(C)c1	-15%	·	·	·	·
Cc1ccc(C(=O)N/N=C/C2=Cc3ccccc3OC2C)cc1 (stereo not given)	39%	-2	44%	-3%	16%
C#CCCCO/N=C1/C[C@@H](O)[C@@H](O)[C@@H]2[C@H]3C(=O)N(c4ccc(F)cc4F)C(=O)[C@@H]3CC[C@@H]12	4%[15.3 µM]	·	·	·	·
Cc1c(/C=C/c2ccnc3ccccc23)ccc(N(C)C)c1C	·	·	-4%	·	·
Cc1ccc(NC(=O)c2nc(S(C)(=O)=O)ncc2N(Cc2ccccc2)Cc2ccco2)c(C)c1	-9%	·	·	·	·
O=C(OCC1OC(OC(=O)c2cc(O)c(O)c(OC(=O)c3cc(O)c(O)c(O)c3)c2)[C@@H](OC(=O)c2cc(O)c(O)c(OC(=O)c3cc(O)c(O)c(O)c3)c2)C(OC(=O)c2cc(O)c(O)c(OC(=O)c3cc(O)c(O)c(O)c3)c2)C1OC(=O)c1cc(O)c(O)c(OC(=O)c2cc(O)c(O)c(O)c2)c1)c1cc(O)c(O)c(OC(=O)c2cc(O)c(O)c(O)c2)c1 (stereo not given in full)	-16%	·	·	·	·
Cc1cccn2cc(CNc3ccccc3)nc12	2%	-3	14µM*	-5%	14%
Cc1ccc(C(=O)N2CCCCC2)cc1NC1=C(Cl)C(=O)N(Cc2ccccc2)C1=O	·	-1	-90%	·	4%
Cc1cc(C(=O)COc2ncnc3sccc23)c(C)n1C1CC1	-12%	-2	8.9µM*	1%	-6%
O=S(=O)(c1ccc2ccccc2c1)N1CCN=C1SCc1cccnc1	-20%	4	-10%	18µM*	-3%
NC(=O)c1ccccc1NC(=O)CCc1ccccc1	-18%	3	11µM*	-10%	-3%[7.66 µM]
CCOC(=O)C1(Cc2ccccc2Cl)CCN(C(=O)CN2CCOC2=O)CC1	-4%	-2	13µM*	-5%	24%
CNC(=O)CSc1nnc(NC(=O)Nc2ccccc2)s1	1%	·	·	·	·
Fc1cccc(Cl)c1CSc1nnc(COc2cccc3cccnc23)o1	18µM*	0	19%	7%	-14%
CCn1c(CCCCc2n[nH]c(=S)n2CC)n[nH]c1=S	-3%	0	-17%	1%	6%
Nc1ccc(-c2nc3ncccc3o2)c(O)c1	44%	-4	5µM*	·	3%
COc1ccc(Cc2nc(-c3ccc(-n4cccc4)cc3)no2)cc1	6%	-1	11%	-3%	3%
SMILES	Anesthetic bind	IL-2 act	BRCA1 expr act	PKM2 activator	a7 integrin act
c1ccc(-c2nc(-c3cnc4ccccc4n3)cs2)cc1	·	·	14%	·	·
O=C(OCC(=O)N1CCOCC1)c1ccccc1Br	-7%	0	86%	1%	2%
COc1ccc(C2=Nn3c(nnc3-c3ccccc3O)SC2)c(OC)c1	-20%	·	·	·	·
O=C(Nc1cccc(C(F)(F)F)c1)c1ccc(Cn2cc(Br)cn2)o1	?	-1	-42%	15%	-24%
COc1c(C)cccc1C(=O)Nc1ccc(N2CCOCC2)c(Cl)c1	-11%	-1	2.5µM*	-22%	2%
CCNC(=O)Nc1nc2ccccc2s1	-7%	-2	3.2µM*	-8%	?
COc1cccc(C(=O)NC(=O)Nc2cc(C)on2)c1	-6%	-1	7.9µM*	0%	?
Cc1cc(NC(=O)c2ccccc2)ncc1NC(=O)c1cccs1	-16%	0	7.9µM*	-59%	-4%
COc1cccc(OC)c1OCc1cc(C2C3CCCC=C3C(C#N)=C(N)C2(C#N)C#N)c(C)cc1C (stereo not given)	-23%	2	-39%	4.5µM*	23%
Nc1ccc2c(c1)Cc1cc(N)c(Br)cc1-2	·	-3	?	·	-19%
COc1ccc(C(=O)c2c[nH]c3ccccc23)cc1	-10%	0	3.5µM*	-7%	12%
O=C(Cc1cccs1)Nc1ccc(N2CCOCC2)cc1	-15%	0	7.9µM*	-22%	11%
Cc1ccc(-c2cc(C3C4C=CCCC4(C)C(=O)N3Cc3ccccc3)ccc2F)cc1 (stereo not given)	-5%	·	·	·	·
CCC(C)NC(=O)c1cc2cc3ccc(OC)cc3nc2o1 (stereo not given)	10%	-3	11µM*	·	6%
C=CCn1c(SCc2nc3ccccc3c(=O)[nH]2)nc2scc(C3CC3)c2c1=O	-14%	-3	-54%	3.5µM*	3%
Cc1ccc(S(=O)(=O)N2CCN(C(=O)CSc3ccc(F)cc3)CC2)cc1	4%	-1	-18%	13µM*	-13%
O=C(Nc1ccc2c(c1)OCO2)c1ccc2sc([C@@H]3O[C@H](CO)[C@@H](O)[C@H]3O)nc2c1	·	1	3.2µM*	·	·
COc1cccc(Nc2nc(CC(C)=O)ns2)c1	-19%	4	11µM*	-10%	-3%
Cn1c2ccccc2c(=O)c2ccc(C#Cc3ccccn3)cc21	-3%	0	11µM*	0%	8%
Cn1c(SCC(=O)c2ccccc2F)nnc1C1CC1	-16%	-3	47%	32µM*	-10%
O=C(Cc1cccc2ccccc12)NO	·	·	0%	·	·
CCc1cc(C(=O)Cc2cnn(-c3ccccc3)c2)c(O)cc1O	-20%	-3	-18%	-10%	9%
COc1ccc(NC(=O)C23CCC(C)(C(=O)O2)C3(C)C)cc1 (stereo not given)	-2%	-3	0%	-7%	6%
CC(C)c1ccc(/C=C2\C=Cc3ccccc32)cc1	·	·	39%	·	·
Cc1ccc(CNc2ccc(N3CCOCC3)cc2)cc1	?	0	?	4%	11%
Cc1ccc2c(Cl)c(C(=O)NC3CC3)sc2c1	-4%	-5	2.8µM*	·	10%
COc1ccc(Nc2nc(-c3cccnc3)cs2)c(OC)c1	-15%	0	11µM*	0%	21%
